# Test results taken from PubChem BioAssay (NCATS).
# Records with an inconclusive call do not appear. Where a call stands in place of a potency, no number is given. Calls of active or inactive are those of the source. Calls follow the shape of the dose curve; as a rule, active = well fitted curve in the direction sought with a large enough effect; inconclusive = small, poorly fitted or top-dose-only effect, or another doubt; inactive = no such curve, though single readings can be large or run the other way.
# Molecular target: Metallo-beta-lactamase type 2 (Klebsiella pneumoniae) (UniProt C7C422)
# Assay: qHTS to identify inhibitors of the New Delhi Metallo-beta-lactamase (NDM): assay validation screen against the NCATS LOPAC Collection (AID 1794843);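 also: nitrocefin turnover by NDM-1 measured as 485 nm absorbance at plateau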
# Conditions: NDM-1 enzyme, nitrocefin hydrolysis, absorbance 485 nm; series mostly up to 38.4 µM
# Description: Assay Submitter (PI): James Inglese Ph.D., Patricia Dranchak Ph.D., Mahesh Aitha Ph.D.
# Assay Development and Screening Technology Laboratory (ADST)
# National Center for Advancing Translational Sciences (NCATS), Rockville, MD
# National Institute of Health (NIH), Bethesda, Maryland
# The metallo-beta-lactamases (MBL) are a main antibiotic resistance mechanism evolved by bacteria. There is an urgent clinical need for MBL inhibitors to mitigate this growing threat. To support a machine-based learning study, qHTS has been used to experimentally test inhibitors identified by prediction tools.
# PROTOCOL TABLE (as described by Inglese et al., 2007)
# SEQUENCE No. (e.g., 1, 2, 3, etc.); […] (e.g., enzyme, Incubation, Reagent, etc.); VALUE; DESCRIPTION
# 1; NDM-1; 4 uL of 3 nM enzyme in 50 mM HEPES (pH 7.0), 1 uM Zn2SO4, 0.01% Tween20; Use BioRaptr to dispense into Aurora black, clear bottom low base 1536-well plates
# 2; Compounds; 23 nL; Use Pin Tool (Wako) to transfer DMSO control and library compounds in DMSO
# 4; Reagent; 2 uL of 50 uM nitrocefin
# 6; Detector; Absorbance at 485 nm (bandwidth = 5 nm, 25 flashes/well) on Tecan Infinity
# NOTES (numbers refer to sequence above)
# 1; Column 1 of each plate received assay buffer without enzyme and columns 2-48 received enzyme for a final assay concentration of 2 nM.
# 2; Control plate contained DMSO in columns 1, 2, 3, and 4.
# 3; Compound interaction with enzyme.
# 5; Substrate interaction with enzyme, plateau phase of kinetics.
# 6; Default reader settings were applied for absorbance read at 485 nm, bandwidth = 5 nm, 25 flashes/well.
# Inglese J, Shamu CE, Guy RK. 2007. Reporting data from high-throughput screening of small-molecule libraries. Nat Chem Biol. doi:10.1038/nchembio0807-438
# Yasgar A, Shinn P, Jadhav A, Auld D, Michael S, Zheng W, Austin CP, Inglese J, Simeonov A. 2008. Compound Management for Quantitative High-Throughput Screening. J Lab Autom 13:79 - 89. doi:10.1016/j.jala.2007.12.004
# Sequence of Metallo-beta-lactamase type 2 (Klebsiella pneumoniae) (C7C422 whole entry, looked up): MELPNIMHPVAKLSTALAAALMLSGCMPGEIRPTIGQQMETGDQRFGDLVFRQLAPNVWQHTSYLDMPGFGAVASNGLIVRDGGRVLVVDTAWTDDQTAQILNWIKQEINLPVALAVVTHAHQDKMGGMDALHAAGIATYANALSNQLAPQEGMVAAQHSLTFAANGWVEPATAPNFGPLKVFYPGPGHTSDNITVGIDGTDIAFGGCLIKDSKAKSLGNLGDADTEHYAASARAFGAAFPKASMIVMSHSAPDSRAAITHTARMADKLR
row,SMILES,Potency
1,Nc1ccn([C@@H]2O[C@H](CO)[C@@H](O)[C@@H]2O)c(=O)n1,inactive
2,NC(=O)C(=O)O,inactive
3,O=C1NC(=O)c2c1c(-c1ccccc1)cc1[nH]c3ccc(O)cc3c21,inactive
4,CC(C)CC(NP(=O)(O)O[C@@H]1O[C@@H](C)[C@H](O)[C@@H](O)[C@H]1O)C(=O)NC(Cc1c[nH]c2ccccc12)C(=O)O (stereo not given in full),inactive
5,O=C1NCc2c1c1c3ccccc3[nH]c1c1[nH]c3ccccc3c21,inactive
6,Oc1ccccc1O,inactive
7,Nc1nc2c(ncn2[C@@H]2O[C@H](CO)[C@@H](O)[C@@H]2O)c(=O)[nH]1,inactive
8,O=Nc1ccc2oc(=O)ccc2c1,inactive
9,O=C(Nc1ccncc1)c1cc([N+](=O)[O-])ccc1Cl,inactive
10,O=[N+]([O-])c1ccc(CSc2ncnc3c2ncn3[C@@H]2O[C@H](CO)[C@@H](O)[C@H]2O)cc1,inactive
11,C#C[C@]1(O)CC[C@H]2[C@@H]3CCC4=Cc5oncc5CC4(C)[C@H]3CCC21C (stereo not given in full),inactive
12,O=C(O)CC[C@@H](C(=O)O)N1C(=O)c2ccccc2C1=O,inactive
13,CNC(=O)[C@H]1O[C@@H](n2cnc3c(NCc4ccc(N)cc4)ncnc32)[C@H](O)[C@@H]1O,inactive
14,O=[N+]([O-])c1ccc2c(c1)S(=O)(=O)C=C2,inactive
15,Cc1ccc(S(=O)(=O)/C=C/C#N)cc1,inactive
16,O=C(/C=C/c1ccc(O)c(O)c1)OCCc1ccccc1,inactive
17,CCCCCCCCCCCCCCCCCC(=O)OC(CC(=O)O)C[N+](C)(C)C (stereo not given),inactive
18,Fc1ccc(C(OCCCc2cnc[nH]2)c2ccc(F)cc2)cc1,inactive
19,CC(=O)N[C@H](C(=O)O)C(C)(C)SN=O,inactive
20,O=C(c1ccc(OCCCc2cnc[nH]2)cc1)C1CC1,inactive

row,SMILES,Potency
1,CNC(=O)[C@H]1O[C@@H](n2cnc3c(NCc4cccc(I)c4)ncnc32)[C@H](O)[C@@H]1O,inactive
2,CN1CC(=O)N/C1=N/C(=O)Nc1cccc(Cl)c1,inactive
3,COc1ccc(Br)cc1S(=O)(=O)NC(=O)/C=C/c1ccccc1Cc1ccc2ccccc2c1,inactive
4,Clc1ccc(N2CCN(Cc3c[nH]c4ncccc34)CC2)cc1,inactive
5,Fc1ccc2[nH]c(CN3CCN(c4ccccn4)CC3)cc2c1,inactive
6,Oc1cc(O)cc(/C=C/c2ccc(O)c(O)c2)c1,inactive
7,NS(=O)(=O)c1ccc(-n2nc(C(F)(F)F)cc2-c2ccc(Cl)cc2)cc1,inactive
8,Clc1ccc(N2CCN(Cc3cc4ccccn4n3)CC2)cc1,inactive
9,NCCCCCCCCCCN,inactive
10,CC(C)(NS(=O)(=O)c1ccc(Oc2ccc(F)cc2)cc1)C(=O)NO,inactive
11,Oc1cc2c(cc1O)CN(C(=S)NCCc1ccc(Cl)cc1)CCC2,inactive
12,CC(N)C(=O)OC(C)(C)Cc1ccc(Cl)cc1 (stereo not given),inactive
13,CCCN(CC1CC1)c1nc(C)nc(Nc2c(Cl)cc(Cl)cc2Cl)c1Cl,inactive
14,O=C(O)c1cc(=O)c2c(Cl)cc(Cl)cc2[nH]1,inactive
15,O=C(O)CNC(=O)C(CS)Cc1ccccc1 (stereo not given),inactive
16,CC(C)NC[C@H](O)COc1cccc2[nH]ccc12,inactive
17,CN1CCc2ccccc2Cc2[nH]c3ccccc3c2CC1,inactive
18,CC(C)c1cccc(C(C)C)c1N1C(=O)c2ccc(O)cc2C1=O,inactive
19,Fc1cccc(/C=N/N=C/c2cccc(F)c2)c1,inactive
20,N[C@H](CCCP(=O)(O)O)C(=O)O,inactive
